Rows were chosen to be rich in hits. Some 2.5% of all compounds tested hit in one or more screens of this group.
697 NFkB inh: inhibitors of PMA/ionomycin-induced NF-kB reporter, 697 cells, primary screen, B-cell NF-kB inhibitor project, cell-based, luminescence, uHTS; 697 B-cell NF-kB luciferase reporter, 16 h; inhibition, % at 4 µM; hit rate 0.33% among 330,000; in the data active = inhibition above about 35%
ANO1 block: TMEM16A chloride channel inhibitors, primary screen, cell-based, HTS; Anoctamin-1 (Mus musculus), Q8BHY3; HEK293 TMEM16A/YFP iodide influx fluorescence, ionomycin; normalized B-score (activity score, 25-100; higher = stronger inhibition) at 10 µM; hit rate 1.2% among 310,000;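 active = ratio plate-corrected score three or more library SD toward inhibition, starting fluorescence score within five deviations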;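 also: score derived from kinetic fluorescence span divided by baseline fluorescence per well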
Target sequence (Q8BHY3 whole entry, looked up): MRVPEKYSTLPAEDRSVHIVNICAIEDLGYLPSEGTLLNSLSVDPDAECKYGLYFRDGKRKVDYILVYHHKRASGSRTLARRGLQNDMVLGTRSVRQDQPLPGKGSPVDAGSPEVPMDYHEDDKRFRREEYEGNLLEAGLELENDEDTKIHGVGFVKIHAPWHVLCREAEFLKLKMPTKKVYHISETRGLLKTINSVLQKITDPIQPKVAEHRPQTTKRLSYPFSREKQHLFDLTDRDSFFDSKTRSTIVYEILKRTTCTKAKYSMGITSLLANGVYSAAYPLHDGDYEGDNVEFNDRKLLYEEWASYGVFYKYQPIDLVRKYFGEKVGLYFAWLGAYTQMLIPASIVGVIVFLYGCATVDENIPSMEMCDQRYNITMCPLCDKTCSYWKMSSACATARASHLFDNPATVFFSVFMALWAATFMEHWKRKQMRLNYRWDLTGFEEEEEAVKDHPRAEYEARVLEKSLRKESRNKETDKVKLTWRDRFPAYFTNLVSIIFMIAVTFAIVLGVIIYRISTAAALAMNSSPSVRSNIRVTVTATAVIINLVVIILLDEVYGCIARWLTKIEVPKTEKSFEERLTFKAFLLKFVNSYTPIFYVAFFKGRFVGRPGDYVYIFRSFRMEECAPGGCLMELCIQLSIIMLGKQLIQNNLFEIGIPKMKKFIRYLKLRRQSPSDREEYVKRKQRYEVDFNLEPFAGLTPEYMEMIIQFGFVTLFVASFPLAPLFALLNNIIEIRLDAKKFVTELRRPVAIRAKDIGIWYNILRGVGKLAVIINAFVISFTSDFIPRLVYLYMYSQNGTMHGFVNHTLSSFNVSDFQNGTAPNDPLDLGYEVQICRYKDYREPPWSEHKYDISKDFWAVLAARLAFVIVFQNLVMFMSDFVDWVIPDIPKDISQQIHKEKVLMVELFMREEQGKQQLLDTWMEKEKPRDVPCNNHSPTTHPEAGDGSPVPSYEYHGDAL
Jurkat NFkB inh: inhibitors of induced NF-kB luciferase reporter, primary screen, TCR NF-kB activation inhibitor project, cell-based, luminescence, uHTS. Jurkat, PMA/ionomycin-induced NF-kB luciferase reporter. inhibition, % at 4 µM. hit rate 0.53% among 330,000. AID 435003, 2010; in the data active = inhibition above about 50%
aSyn UTR inh: MLPCN primary screen, SNCA 5' untranslated region; alpha-synuclein 5'UTR reporter, inhibitor activity; AID 1813, 2009; inhibition, % (tested at 7.5 µM); hit rate 0.82% among 300,000; in the data active = inhibition above about 60%; inconclusive = no clear call, values can overlap the other calls;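 also: H4 neuroglioblastoma cells stably carrying SNCA 5'UTR luciferase fusion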
ANO1 activ: TMEM16A chloride channel activators or potentiators, primary screen, cell-based, HTS; Anoctamin-1 (Mus musculus), Q8BHY3; HEK293 TMEM16A/YFP-H148Q/I152L, iodide quench fluorescence; hits give low values; B-score at 10 µM; hit rate 0.3% among 340,000; AID 623877, 2012;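 active = fluorescence-ratio B-score plate-corrected deviation score at least 3 library SD below zero, with starting fluorescence score within 5 deviations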;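 also: channel opened by trigger with iodide after compound preincubation; score built on the fluorescence ratio of max minus min over baseline; more negative score means more quench and so TMEM16A activation or potentiation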
KLF5 inhibitor: KLF5 expression inhibitors, primary screen, DLD-1 cells, luminescence; DLD-1 KLF5 promoter-luciferase reporter; inhibition, % at 5 µM; hit rate 0.23% among 290,000; AID 1700, 2009;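 active = inhibition above a per-plate limit of that plate's mean compound inhibition plus 3 SD, cut at about 60% in these data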;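 also: higher means less KLF5 promoter-driven luciferase light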
Jurkat NFkB conf: PMA/ionomycin-induced NF-kB reporter inhibitors, Jurkat retest, confirmation, T-cell NF-kB inhibitor project, cell-based, luminescence, single concentration; shares compounds with Jurkat NFkB inh; Jurkat NF-kB luciferase, 16 h; inhibition, % at 4 µM; hit rate 27% among 2,700; AID 435020, 2010;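 active = inhibition reaching about 45% at 4 µM in either replicate, limit read from the data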
697 NFkB conf: PMA/ionomycin-induced NF-kB reporter inhibitors, 697 retest, confirmation, B-cell NF-kB inhibitor project, cell-based, luminescence, single concentration | inhibition, % at 4 µM | AID 449746, 2010 | 697 B-cell NF-kB luciferase, 16 h | hit rate 35% among 2,000 | shares compounds with 697 NFkB inh; in the data active = inhibition mostly above about 28%, no sharp cut-off; inactive = mostly below about 22%
Numbers stand for hits; - = inactive; ? = inconclusive; . = not tested or not shown.

SMILES	697 NFkB inh	ANO1 block	Jurkat NFkB inh	aSyn UTR inh	ANO1 activ	KLF5 inhibitor	Jurkat NFkB conf	697 NFkB conf
CC/C(=N\NC(=O)c1csc(C)c1C)c1cccs1	-	-	-	-	-	-	-	.
Nc1ccn(C2OC(COP(=O)(O)O)C(O)C2O)c(=O)n1 (configuration not stated)	.	.	.	.	-	.	.	.
COc1ccc2c(C)nc(Nc3nc(-c4ccccc4)cc(=O)[nH]3)nc2c1	-	-	89	-	-	-	38	.
Fc1cccc(-c2cc3nc4c(c(NCc5ccco5)n3n2)CCCC4)c1	-	-	-	-	-	-	-	-
Cc1ccnc(Nc2nc(-c3ccc(O)cc3)cs2)c1	-	-	-	-	-	-	.	.
CC(C)(C)C(=O)/C(=C/c1ccc(Cl)cc1)n1cncn1	-	-	-	-	-	-	.	.
COC(=O)c1cc(-c2ccc3c(c2)OCO3)nc2ccccc12	-	-	-	-	-	-	.	.
CCN1CCN(CC(O)COc2ccc(Cl)cc2)CC1 (configuration not stated)	-	-	-	-	-	-	.	.
Cc1ccc(C(=O)Nc2nc3ccccc3s2)s1	-	-	-	-	-	-	-	.
N=c1c2c(-c3ccccc3)c(-c3ccccc3)n(Cc3ccccc3)c2ncn1CCCn1ccnc1	37	-	58	-	-	-	-	24
Cc1ccc2nc(NC(=O)c3ccc(Cl)s3)sc2c1	-	-	-	-	-	-	-	.
CCOc1ccc(CN(C)C(=O)CNC(=O)c2ccc(Br)o2)cc1OC	-	-	-	-	-	-	.	.
COc1ccc(N=Cc2sc(O)c3ccccc23)cc1	-	-	-	-	-	-	-	-
C=CCNC(=S)N/N=C(\C)c1ccccn1	-	-	78.3	86.4	-	-	51.2	.
Cc1ccc(-n2c(N)cc(=O)nc2SCC(=O)N2CCN(c3ccccc3)CC2)cc1C	-	-	-	-	-	-	.	.
CNc1ccccc1C(C)(C)c1cn(-c2ccc([N+](=O)[O-])cc2)nn1	-	-	-	-	-	-	.	.
CCCCc1ccc(-c2ccc(C)cc2O)nc1	-	-	-	84	-	-	-	-
COc1nnc(-c2ccc(N3CCOCC3)c(NC(=O)C3CCCCC3)c2)c2ccccc12	-	-	-	-	-	-	.	.
O=C(c1ccccc1)c1nn(-c2ccc(Cl)cc2)c(=O)cc1C(F)(F)F	-	-	98.5	-	-	-	80.0	.
Nn1c(SCC(=O)NC2CCS(=O)(=O)C2)nnc1-c1ccco1 (configuration not stated)	-	.	-	.	-	.	.	.
N#Cc1cc2c(nc1SCC(=O)Nc1nccs1)CCCCC2	-	-	-	-	-	-	-	-
COC(=O)c1cn[nH]c1NC(=S)Nc1ccc(C)cc1Cl	-	-	-	-	-	-	-	-
FC(F)(F)c1nnc2c(Sc3ccccc3)nc3ccc(Cl)cc3n12	67	-	85	-	-	-	-	-
CCOCC(=O)Nc1c(C(=O)Nc2ccc3c(c2)OCCO3)oc2ccccc12	-	-	-	-	-	-	-	.
Cc1ccc(-c2cc(-c3ccc(F)cc3)n[nH]2)c(O)c1	-	-	-	-	-	-	-	-
SMILES	697 NFkB inh	ANO1 block	Jurkat NFkB inh	aSyn UTR inh	ANO1 activ	KLF5 inhibitor	Jurkat NFkB conf	697 NFkB conf
Nc1cccc(-c2cn3cc(C(F)(F)F)cc(Cl)c3n2)c1	-	-	-	-	-	-	-	.
COc1ccc(NC(=O)N2c3ccccc3C(C)=CC2(C)C)cc1	-	-	-	-	-	-	.	.
CC(=O)CSc1nc2cc3c(cc2cc1C#N)OCCO3	-	-	-	-	-	-	-	-
Nc1ccccc1C#Cc1ccccc1	-	-	55	-	-	-	-	-
Cc1ccc2nc(NC(=O)c3cccs3)sc2c1	-	-	-	.	-	-	.	-
NS(=O)(=O)c1ccc2nc(NC(=O)Nc3ccccc3F)sc2c1	-	-	-	-	-	-	-	.
Cc1cccc(N2CCN(C(=O)c3c(-c4ccccc4)noc3C)CC2)c1C	-	-	68	65	-	-	-	.
Oc1ccccc1-c1cc(-c2ccc(F)cc2)n[nH]1	-	-	-	-	-	-	-	-
CNC(=O)Nc1ccc(C2SCCS2)cc1	-	-	-	-	-	-	.	.
CN(C)c1cc[n+](CC(=O)c2ccc(-c3ccccc3)cc2)cc1	62	-	73	-	-	-	60	46
COc1ccccc1/C=C/C=N/Nc1cccc(C(=O)O)c1	-	-	-	-	-	-	.	-
COc1ccc(-c2cc(-c3ccccc3O)[nH]n2)cc1	-	-	-	-	-	-	-	-
Cn1nc(C(C)(C)C)cc1C(=O)NCc1ccc(N2CCCC2=O)cc1	42	-	66	-	-	-	66	57
NC(=S)c1ncc(C(F)(F)F)cc1Cl	-	-	-	-	-	-	.	.
O=S(=O)(c1ccc(N2CCOCC2)nc1)N(Cc1ccccn1)Cc1ccccn1	-	-	-	-	-	-	.	.
Cc1ccnc(NC(=O)Nc2ccc(Br)cc2Cl)c1	-	-	-	-	-	-	-	.
Cc1ccc(N=Nc2cc(C)ccc2N)cc1	-	-	-	?	-	-	.	-
O=C(Nc1ccc(O)cc1)c1c(O)c2c([nH]c1=O)CCCC2	-	.	-	-	-	-	.	-
CC(C)(C)c1ccc(C(=O)Nc2ccc(F)cc2)s1	-	-	-	-	-	-	-	.
Cc1ccc(-n2[nH]c(=O)c(-c3ccccn3)c2C)cc1	-	-	58.4	97.4	-	-	-	.
Cc1ccccc1CN1CCC(N2CCC(C(=O)NCC3CCCO3)CC2)CC1 (configuration not stated)	-	-	-	-	-	-	.	.
Cc1nc2ccccn2c1C(=O)/C=C/c1cccc([N+](=O)[O-])c1	40	-	51	-	-	-	-	41
O=C(c1ccc2c(c1)C(=O)N(CCCO)C2=O)c1ccc2c(c1)C(=O)N(CCCO)C2=O	-	-	-	.	-	-	.	.
Cc1cc(C)c2c(CC(=O)NNC(=O)c3ccccc3)coc2c1	-	-	-	-	-	-	.	.

High-throughput results (PubChem BioAssay)
